The text below walks through data of the supplement of paper PMC10732440.

± gives the standard deviation of the averaged measurements.

The first assay relates to Caenorhabditis elegans N2 infected with Nematocida parisii ERTm1. Briefly: progeny production relative to DMSO uninfected control; higher = more progeny despite microsporidia infection (inhibition of infection with low host toxicity). Particulars: infection time 6 days; 40 µM. An outline of the steps:
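Compound was pinned to 100 μM or 40 μM in 1% DMSO into 96-well plates containing K-medium, E. coli OP50, 15,000 N. parisii spores/μL and 100 synchronised wild-type C. elegans L1 larvae per well. Following 6 days of shaking at 21°C, worms were Rose Bengal-stained, scanned and counted with WorMachine, in three runs per compound and dose. Progeny production appears as a replicate-averaged percentage of spore-free vehicle wells.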
`CCCCCOc1ccc(/C=C2\Oc3c(ccc(O)c3O)C2=O)c(O)c1` registered a progeny production of 2.87 ± 0.23%.

For the compound `CC(C)Oc1ccc(-n2cnc3cc(/C=C\c4ccc(C(C)(C)O)cc4)ccc32)cc1`, the progeny production worked out at 5 ± 1.6%.

In turn, `CCN(CC)S(=O)(=O)c1ccc(Cl)c(C(=O)Nc2sc3c(c2C#N)CCCC3)c1` displayed a progeny production of 6.31 ± 2.1%.

As to `CC(C)(C)NC(=O)[C@@H]1CN(Cc2cnc3occc3c2)CCN1C[C@@H](O)C[C@@H](Cc1ccccc1)C(=O)N[C@H]1c2ccccc2C[C@H]1O`, the progeny production was 8.87 ± 0.17%.

Consider `Fc1cccc(Cl)c1C1CC(c2ccc(Cl)cc2)Nc2nnnn21` (stereo not drawn), for which the progeny production is 4.5 ± 4.2%.

For `OB1OCc2cc(Cl)ccc21`, the progeny production came out at 4.68 ± 1.6%.

For the compound `NCc1ccc(S(N)(=O)=O)cc1`, the progeny production is 5.64 ± 3.5%.

As for `COc1ccc2cc3[n+](cc2c1OCCN(CCn1cncn1)Cc1ccc(F)cc1F)CCc1cc2c(cc1-3)OCO2`, the progeny production was determined as 5.91 ± 1.2%.

In the case of `CCCCSc1nc(N)c2[nH]c(=O)c(=O)n(Cc3ccccc3)c2n1`, the progeny production was determined as 4.52 ± 1.9%.

`O=C(NCc1cccc2ccccc12)c1cccs1` showed a progeny production of 3.62 ± 2.1%.

Compound `COC1CC2CCC(C)C(O)(O2)C(=O)C(=O)N2CCCCC2C(=O)OC(C(C)CC2CCC(OCCO)C(OC)C2)CC(=O)C(C)/C=C(\C)C(O)C(OC)C(=O)C(C)CC(C)/C=C/C=C/C=C/1C` (stereo not drawn) yielded a progeny production of 5.45 ± 2.7%.

As for `CN(C)[C@@H]1C(=O)C(C(N)=O)=C(O)[C@@]2(O)C(=O)C3=C(O)c4c(O)c(NC(=O)CN5CCCC5)cc(F)c4C[C@H]3C[C@@H]12`, the progeny production was found to be 4.54 ± 0.11%.

Consider `Nc1nnc(-c2ccc(Cl)cc2)s1`, for which the progeny production amounted to 5.44 ± 1.4%.

`COc1ccc(SCC(=O)N2c3ccccc3Sc3ccccc32)cc1` returned a progeny production of 5.84 ± 2.3%.

In turn, `CC(C)/N=c1\cc2n(-c3ccc(Cl)cc3)c3ccccc3nc-2cc1Nc1ccc(Cl)cc1` displayed a progeny production of 5.08 ± 1.9%.

Regarding `O=C(Nc1ccc(N2CCN(C(=O)c3ccccc3)CC2)cc1)c1ccc2c(c1)OCO2`, the progeny production was determined as 5.03 ± 1.4%.

`O=c1ccc2ncc(=O)n3c2n1CC3CN1CCC(NCc2cc3c(cn2)OCCC3)CC1` (stereo not drawn): the progeny production came out at 2.13 ± 0.25%.

`NC(=O)c1c(N)sc2c1CCCCC2` came in with a progeny production of 3.71 ± 1.1%.

In turn, `CC(C)CCN1C(=O)C(C2=NS(=O)(=O)c3cc(NS(C)(=O)=O)ccc3N2)=C(O)[C@@H]2[C@H]3CC[C@H](C3)[C@@H]21` came in with a progeny production of 3.42 ± 3.9%.

Consider `CC(C)(C)c1cccc(-c2nc3cc(C(=N)N)ccc3[nH]2)c1O`, for which the progeny production turned out to be 2.13 ± 0.25%.

With `COc1cc(NS(=O)(=O)c2ccc(C)cc2)c2ncccc2c1`, the progeny production was found to be 5.38 ± 2.2%.

`COc1nc2ccc(Br)cc2cc1[C@@H](c1ccccc1)[C@@](O)(CCN(C)C)c1cccc2ccccc12`: the progeny production worked out at 7.24 ± 3.5%.

`O=C(O)CCNC(=O)c1ccccc1` had a progeny production of 13 ± 12%.

Take `C/C(=N\NC(=O)C1CC1c1ccccc1)c1ccc(NC(=O)c2ccco2)cc1` (stereo not drawn): the progeny production turned out to be 2.3 ± 0.95%.

`O=C(O)c1ccc(-c2ccc(O[C@H]3O[C@H](CO)[C@@H](O)[C@H](O)[C@@H]3O)cc2)cc1`: the progeny production worked out at 5.12 ± 2.8%.

The compound `C[C@@H](c1nc(-c2ccc(C#N)cc2)cs1)[C@](O)(Cn1cncn1)c1ccc(F)cc1F` had a progeny production of 5.04 ± 1.2%.

`O=C(c1cc(O)nc2ccccc12)N1CCN(c2ccccc2)CC1`: the progeny production came out at 5.44 ± 4.1%.

As to `Nc1nc(-c2ccccc2)nc2[nH]nc(Nc3ccc(C(F)(F)F)cc3)c12`, the progeny production is 7.69 ± 2.2%.

For `CCOc1ccc(C(=O)NCCc2ccccc2)cc1`, the progeny production stood at 6.06 ± 3.1%.

The compound `NC[C@H]1O[C@H](O[C@H]2[C@H](O)[C@@H](O[C@H]3O[C@H](CO)[C@@H](O)[C@H](N)[C@H]3O)[C@H](N)C[C@@H]2N)[C@H](N)C[C@@H]1O` had a progeny production of 6.6 ± 2.4%.

In turn, `O=c1nc(N2CCN(CC3CCCCC3)CC2)sc2c([N+](=O)[O-])cc(C(F)(F)F)cc12` returned a progeny production of 4.77 ± 2.5%.

In the case of `CC(C)=CCC/C(C)=C/CNCCNC1C2CC3CC(C2)CC1C3` (stereo not drawn), the progeny production stood at 6.62 ± 1.2%.

In the case of `O=c1oc2ccc(Br)cc2cc1CSc1ncc[nH]1`, the progeny production came out at 6.6 ± 2.9%.

With `Cc1cc(C)n(O)c(=O)c1`, the progeny production turned out to be 1.95 ± 0.44%.

With `COc1ccc(C)cc1NC(=O)c1ccc(S(=O)(=O)N2CCCCC2)cc1`, the progeny production was 7.49 ± 1.3%.

Consider `Nc1nc2c(ncn2COC(CO)CO)c(=O)[nH]1`, for which the progeny production was found to be 7.03 ± 4.7%.

`CN1CCN(c2ccc3[nH]c(-c4ccc5[nH]c(-c6ccc(O)cc6)nc5c4)nc3c2)CC1` came in with a progeny production of 6.36 ± 1.4%.

The compound `CCc1cc(Cc2cnc(N)nc2N)cc2c1N(C)CCC2C` (stereo not drawn) displayed a progeny production of 11.7 ± 8.4%.

Compound `O=C(c1nc2c(C(F)(F)F)cc(C3CC3)cn2c1Cl)N1CCN([C@H]2CC[C@H](O)CC2)C(=O)C1` displayed a progeny production of 3.88 ± 1.4%.

Still in this assay, the particulars now being: infection time 6 days; 100 µM.
`CCCCCOc1ccc(/C=C2\Oc3c(ccc(O)c3O)C2=O)c(O)c1` registered a progeny production of 11.2 ± 7%.

In the case of `CC(C)Oc1ccc(-n2cnc3cc(/C=C\c4ccc(C(C)(C)O)cc4)ccc32)cc1`, the progeny production was determined as 10.6 ± 2%.

On to `CCN(CC)S(=O)(=O)c1ccc(Cl)c(C(=O)Nc2sc3c(c2C#N)CCCC3)c1`, for which the progeny production stood at 31.3 ± 22%.

As for `CC(C)(C)NC(=O)[C@@H]1CN(Cc2cnc3occc3c2)CCN1C[C@@H](O)C[C@@H](Cc1ccccc1)C(=O)N[C@H]1c2ccccc2C[C@H]1O`, the progeny production stood at 8.42 ± 0.9%.

`Fc1cccc(Cl)c1C1CC(c2ccc(Cl)cc2)Nc2nnnn21` (stereo not drawn) yielded a progeny production of 7.47 ± 2.1%.

Regarding `OB1OCc2cc(Cl)ccc21`, the progeny production was determined as 21.3 ± 17%.

Compound `NCc1ccc(S(N)(=O)=O)cc1` showed a progeny production of 7.3 ± 1.6%.

`COc1ccc2cc3[n+](cc2c1OCCN(CCn1cncn1)Cc1ccc(F)cc1F)CCc1cc2c(cc1-3)OCO2` came in with a progeny production of 17.3 ± 14%.

Turning to `CCCCSc1nc(N)c2[nH]c(=O)c(=O)n(Cc3ccccc3)c2n1`, the progeny production is 20.2 ± 11%.

`O=C(NCc1cccc2ccccc12)c1cccs1`: the progeny production was 12.9 ± 10%.

On to `COC1CC2CCC(C)C(O)(O2)C(=O)C(=O)N2CCCCC2C(=O)OC(C(C)CC2CCC(OCCO)C(OC)C2)CC(=O)C(C)/C=C(\C)C(O)C(OC)C(=O)C(C)CC(C)/C=C/C=C/C=C/1C` (stereo not drawn), for which the progeny production is 9.56 ± 2.5%.

In the case of `CN(C)[C@@H]1C(=O)C(C(N)=O)=C(O)[C@@]2(O)C(=O)C3=C(O)c4c(O)c(NC(=O)CN5CCCC5)cc(F)c4C[C@H]3C[C@@H]12`, the progeny production was 6.16 ± 0.72%.

For `Nc1nnc(-c2ccc(Cl)cc2)s1`, the progeny production was 16.3 ± 16%.

For the compound `COc1ccc(SCC(=O)N2c3ccccc3Sc3ccccc32)cc1`, the progeny production is 14.1 ± 5.9%.

As for `CC(C)/N=c1\cc2n(-c3ccc(Cl)cc3)c3ccccc3nc-2cc1Nc1ccc(Cl)cc1`, the progeny production came to 9.5 ± 7.2%.

For `O=C(Nc1ccc(N2CCN(C(=O)c3ccccc3)CC2)cc1)c1ccc2c(c1)OCO2`, the progeny production amounted to 15.6 ± 10%.

`O=c1ccc2ncc(=O)n3c2n1CC3CN1CCC(NCc2cc3c(cn2)OCCC3)CC1` (stereo not drawn) gave a progeny production of 18.2 ± 18%.

For `NC(=O)c1c(N)sc2c1CCCCC2`, the progeny production was 8.33 ± 4.8%.

The compound `CC(C)CCN1C(=O)C(C2=NS(=O)(=O)c3cc(NS(C)(=O)=O)ccc3N2)=C(O)[C@@H]2[C@H]3CC[C@H](C3)[C@@H]21` showed a progeny production of 9.92 ± 5.3%.

Compound `CC(C)(C)c1cccc(-c2nc3cc(C(=N)N)ccc3[nH]2)c1O` displayed a progeny production of 20.4 ± 23%.

Regarding `COc1cc(NS(=O)(=O)c2ccc(C)cc2)c2ncccc2c1`, the progeny production came out at 10.3 ± 3.9%.

The compound `COc1nc2ccc(Br)cc2cc1[C@@H](c1ccccc1)[C@@](O)(CCN(C)C)c1cccc2ccccc12` registered a progeny production of 14.3 ± 4.9%.

Compound `O=C(O)CCNC(=O)c1ccccc1` came in with a progeny production of 16.4 ± 8.7%.

As to `C/C(=N\NC(=O)C1CC1c1ccccc1)c1ccc(NC(=O)c2ccco2)cc1` (stereo not drawn), the progeny production was 6.87 ± 1.1%.

On to `O=C(O)c1ccc(-c2ccc(O[C@H]3O[C@H](CO)[C@@H](O)[C@H](O)[C@@H]3O)cc2)cc1`, for which the progeny production amounted to 7.21 ± 4.6%.

Compound `C[C@@H](c1nc(-c2ccc(C#N)cc2)cs1)[C@](O)(Cn1cncn1)c1ccc(F)cc1F` gave a progeny production of 14.7 ± 10%.

In turn, `O=C(c1cc(O)nc2ccccc12)N1CCN(c2ccccc2)CC1` displayed a progeny production of 9.85 ± 7.2%.

As for `Nc1nc(-c2ccccc2)nc2[nH]nc(Nc3ccc(C(F)(F)F)cc3)c12`, the progeny production amounted to 29.5 ± 27%.

With `CCOc1ccc(C(=O)NCCc2ccccc2)cc1`, the progeny production came out at 6.07 ± 3%.

Regarding `NC[C@H]1O[C@H](O[C@H]2[C@H](O)[C@@H](O[C@H]3O[C@H](CO)[C@@H](O)[C@H](N)[C@H]3O)[C@H](N)C[C@@H]2N)[C@H](N)C[C@@H]1O`, the progeny production amounted to 11.7 ± 16%.

Compound `O=c1nc(N2CCN(CC3CCCCC3)CC2)sc2c([N+](=O)[O-])cc(C(F)(F)F)cc12` yielded a progeny production of 9.3 ± 5.1%.

In the case of `CC(C)=CCC/C(C)=C/CNCCNC1C2CC3CC(C2)CC1C3` (stereo not drawn), the progeny production came out at 30 ± 23%.

`O=c1oc2ccc(Br)cc2cc1CSc1ncc[nH]1` returned a progeny production of 11.1 ± 7.2%.

Take `Cc1cc(C)n(O)c(=O)c1`: the progeny production is 14.8 ± 8.8%.

In turn, `COc1ccc(C)cc1NC(=O)c1ccc(S(=O)(=O)N2CCCCC2)cc1` showed a progeny production of 19.4 ± 16%.

The compound `Nc1nc2c(ncn2COC(CO)CO)c(=O)[nH]1` came in with a progeny production of 10.9 ± 4.7%.

In the case of `CN1CCN(c2ccc3[nH]c(-c4ccc5[nH]c(-c6ccc(O)cc6)nc5c4)nc3c2)CC1`, the progeny production was found to be 15.4 ± 12%.

`CCc1cc(Cc2cnc(N)nc2N)cc2c1N(C)CCC2C` (stereo not drawn): the progeny production was 4.65 ± 0.53%.

`O=C(c1nc2c(C(F)(F)F)cc(C3CC3)cn2c1Cl)N1CCN([C@H]2CC[C@H](O)CC2)C(=O)C1`: the progeny production was 14.2 ± 1.2%.
